Laboratory results: PubChem BioAssay AID1159580 (chemical genetic matrix, 2015)
Where “and” joins values, the source holds several entries; their conditions need not be identical. Identical values can stand only once. About 2,000 (36%) of roughly 5,500 compounds were called active. Another 18% or so got no clear call; they are omitted. No stated cut-off is given here; in the data, active means normalized growth mostly below about 0.91 (no sharp cut-off); inconclusive means no clear call, values can overlap the other calls; inactive means mostly above about 0.92. Some of the results follow.

Test: chemical genetic growth profiling, strain panel (AID 1159580);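 further: tested at 20 µM; growth read once vehicle control cultures reached saturation at 30 °C; 1 = growth at the plate median or of vehicle wells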
Settings: S. cerevisiae deletion strains, growth OD
[1] = locus YAL013W, strain DEP1, stronger effect = lower value
[2] = locus YGR078C, strain PAC10, stronger effect = lower value

Measured: normalized growth

O=c1[nH]ccc2c(O)cccc12
inactive: [1] 0.996 | locus YAL040C, strain CLN3, stronger effect = lower value 0.999 | locus YCL061C, strain MRC1 (second series), stronger effect = lower value 0.996 | locus YDR363W, strain ESC2, stronger effect = lower value 1.02 | locus YER002W, strain NOP16, stronger effect = lower value 0.999 | [2] 1 | locus YGR229C, strain SMI1, stronger effect = lower value 1.02 | locus YNL175C, strain NOP13, stronger effect = lower value 1.01 | locus YNL197C, strain WHI3, stronger effect = lower value 1.01 | locus YNL224C, strain SQS1, stronger effect = lower value 0.994 | locus YNL322C, strain KRE1, stronger effect = lower value 1 | locus YOR083W, strain WHI5 (second series), stronger effect = lower value 1.06 | locus YPL241C, strain CIN2, stronger effect = lower value 0.99

Cc1cc(O)c2c(c1)C(=O)c1cccc(O)c1C2=O
inactive: [1] 0.971 | locus YAL021C, strain ccr4, stronger effect = lower value 0.991 | locus YAL026C, strain drs2, stronger effect = lower value 0.974 | locus YAL030W, strain snc1, stronger effect = lower value 1 | locus YBL061C, strain skt5, stronger effect = lower value 0.999 | locus YBR009C, strain hhf1, stronger effect = lower value 0.98 | locus YBR021W, strain FUR4, stronger effect = lower value 1.05 | locus YBR023C, strain chs3, stronger effect = lower value 1.01 | locus YBR171W, strain sec66, stronger effect = lower value 0.996 | locus YBR229C, strain ROT2, stronger effect = lower value 0.996 | locus YBR231C, strain swc5, stronger effect = lower value 0.967 | locus YBR279W, strain paf1, stronger effect = lower value 1 | locus YCL011C, strain gbp2, stronger effect = lower value 1 | locus YCL016C, strain dcc1, stronger effect = lower value 1 | locus YCL029C, strain bik1, stronger effect = lower value 0.992 | locus YCL061C, strain MRC1, stronger effect = lower value 1 | locus YCL069W, strain vba3, stronger effect = lower value 1 | locus YCR088W, strain abp1, stronger effect = lower value 1 | locus YDL005C, strain med2, stronger effect = lower value 1.01 | locus YDL035C, strain GPR1, stronger effect = lower value 0.975 | locus YDL040C, strain nat1, stronger effect = lower value 0.985 | locus YDL074C, strain BRE1, stronger effect = lower value 0.935 | locus YDL101C, strain DUN1, stronger effect = lower value 0.997 | locus YDL185W, strain tfp1, stronger effect = lower value 0.987 | locus YDL192W, strain arf1, stronger effect = lower value 0.967 | locus YDR001C, strain nth1, stronger effect = lower value 0.998 | locus YDR069C, strain doa4, stronger effect = lower value 0.99 | locus YDR101C, strain arx1, stronger effect = lower value 0.975 | locus YDR159W, strain sac3, stronger effect = lower value 1 | locus YDR162C, strain NBP2, stronger effect = lower value 0.969 | locus YDR297W, strain sur2, stronger effect = lower value 0.999 | locus YDR318W, strain mcm21, stronger effect = lower value 0.989 | locus YDR334W, strain swr1, stronger effect = lower value 0.993 | locus YDR335W, strain msn5, stronger effect = lower value 0.989 | locus YDR388W, stronger effect = lower value 0.994 | locus YDR392W, strain spt3, stronger effect = lower value 0.82 | locus YDR502C, strain sam2, stronger effect = lower value 1.01 | locus YEL003W, strain gim4, stronger effect = lower value 0.988 | locus YEL037C, strain rad23, stronger effect = lower value 0.982 | locus YEL061C, strain CIN8 (second series), stronger effect = lower value 0.99 | locus YEL061C, strain CIN8, stronger effect = lower value 0.993 | locus YER015W, strain faa2, stronger effect = lower value 1.01 | locus YER016W, strain bim1, stronger effect = lower value 1 | locus YER110C, stronger effect = lower value 1 | locus YER111C, strain swi4, stronger effect = lower value 1 | locus YER155C, strain BEM2 (second series), stronger effect = lower value 0.985 | locus YER155C, strain BEM2, stronger effect = lower value 1.01 | locus YER167W, strain BCK2, stronger effect = lower value 0.995 | locus YFR010W, strain ubp6, stronger effect = lower value 0.971 | locus YGL078C, strain dbp3, stronger effect = lower value 1.02 | locus YGL086W, strain mad1, stronger effect = lower value 0.965 | locus YGL167C, strain pmr1, stronger effect = lower value 0.987 | locus YGL173C, strain kem1, stronger effect = lower value 1 | locus YGL227W, strain vid30, stronger effect = lower value 1.01 | locus YGL240W, strain doc1, stronger effect = lower value 0.963 | locus YGL248W, strain PDE1, stronger effect = lower value 0.981 | locus YGL253W, strain hxk2, stronger effect = lower value 0.985 | [2] 0.964 | locus YGR135W, strain pre9, stronger effect = lower value 1.01 | locus YGR252W, strain gcn5, stronger effect = lower value 1.03 | locus YHR013C, strain ard1, stronger effect = lower value 1 | locus YHR027C, strain rpn1, stronger effect = lower value 0.998 | locus YHR030C, strain SLT2, stronger effect = lower value 0.981 and 1.02 | locus YHR079C, strain IRE1 (second series), stronger effect = lower value 0.995 | locus YHR079C, strain IRE1, stronger effect = lower value 1.06 | locus YHR094C, strain hxt1, stronger effect = lower value 1.01 | locus YHR129C, strain ARP1, stronger effect = lower value 1 | locus YHR142W, strain chs7, stronger effect = lower value 0.964 | locus YHR200W, strain rpn10, stronger effect = lower value 0.994 | locus YIL066C, strain RNR3, stronger effect = lower value 0.991 | locus YIL073C, strain SPO22, stronger effect = lower value 0.935 | locus YIL125W, strain kgd1, stronger effect = lower value 1 | locus YIR030C, strain dcg1, stronger effect = lower value 1.01 | locus YJL092W, strain hpr5, stronger effect = lower value 1.01 | locus YJL095W, strain BCK1 (second series), stronger effect = lower value 0.999 | locus YJL095W, strain BCK1, stronger effect = lower value 0.914 and 1.05 | locus YJL115W, strain asf1, stronger effect = lower value 0.996 | locus YJL129C, strain trk1, stronger effect = lower value 1.01 | locus YJL134W, strain LCB3, stronger effect = lower value 1 | locus YJL154C, strain vps35, stronger effect = lower value 0.997 | locus YJL164C, strain tpk1, stronger effect = lower value 0.996 | locus YJL166W, strain qcr8, stronger effect = lower value 0.983 | locus YJL168C, strain set2, stronger effect = lower value 1 | locus YJL187C, strain SWE1 (second series), stronger effect = lower value 0.954 | locus YJL187C, strain SWE1, stronger effect = lower value 0.995 | locus YJR043C, strain POL32, stronger effect = lower value 0.977 | locus YJR066W, strain TOR1, stronger effect = lower value 0.979 | locus YKL009W, strain mrt4, stronger effect = lower value 1.02 | locus YKL068W, stronger effect = lower value 1.02 | locus YKL085W, strain MDH1 (second series), stronger effect = lower value 1.01 | locus YKL085W, strain MDH1, stronger effect = lower value 1.01 | locus YKL160W, strain elf1, stronger effect = lower value 0.995 | locus YKL190W, strain CNB1, stronger effect = lower value 0.991 | locus YKR001C, strain vps1, stronger effect = lower value 0.928 | locus YKR026C, strain gcn3, stronger effect = lower value 1.02 | locus YKR091W, strain srl3, stronger effect = lower value 1 | locus YLL001W, strain dnm1, stronger effect = lower value 1.01 | locus YLL026W, stronger effect = lower value 1 | locus YLL041C, strain sdh2, stronger effect = lower value 1.01 | locus YLR027C, strain aat2, stronger effect = lower value 1.01 | locus YLR039C, strain RIC1, stronger effect = lower value 0.818 | locus YLR058C, strain SHM2, stronger effect = lower value 0.972 | locus YLR102C, strain apc9, stronger effect = lower value 1.01 | locus YLR113W, strain HOG1, stronger effect = lower value 1.07 | locus YLR221C, strain rsa3, stronger effect = lower value 1.01 | locus YLR258W, strain gsy2, stronger effect = lower value 0.991 | locus YLR268W, strain sec22, stronger effect = lower value 0.933 | locus YLR320W, strain mms22, stronger effect = lower value 0.949 | locus YLR330W, strain CHS5, stronger effect = lower value 0.986 | locus YLR342W, strain FKS1 (second series), stronger effect = lower value 0.984 | locus YLR342W, strain FKS1, stronger effect = lower value 1.01 | locus YLR357W, strain rsc2, stronger effect = lower value 1.03 | locus YLR370C, strain arc18, stronger effect = lower value 1.02 | locus YLR371W, strain rom2, stronger effect = lower value 0.963 | locus YLR384C, strain iki3, stronger effect = lower value 0.998 | locus YLR418C, strain cdc73, stronger effect = lower value 0.936 | locus YML016C, strain PPZ1, stronger effect = lower value 0.997 | locus YML032C, strain rad52, stronger effect = lower value 0.935 | locus YML120C, strain ndi1, stronger effect = lower value 0.998 | locus YML124C, strain tub3, stronger effect = lower value 1.01 | locus YMR058W, strain fet3, stronger effect = lower value 0.98 | locus YMR078C, strain ctf18, stronger effect = lower value 0.988 | locus YMR125W, strain sto1, stronger effect = lower value 1.05 | locus YMR129W, stronger effect = lower value 0.999 | locus YMR205C, strain PFK2, stronger effect = lower value 1.03 | locus YMR223W, strain ubp8, stronger effect = lower value 0.968 | locus YMR231W, strain pep5, stronger effect = lower value 0.999 | locus YMR263W, strain SAP30, stronger effect = lower value 0.982 | locus YMR307W, strain GAS1, stronger effect = lower value 0.883 | locus YNL067W, strain RPL9B, stronger effect = lower value 0.99 | locus YNL071W, strain lat1, stronger effect = lower value 0.996 | locus YNL183C, strain NPR1, stronger effect = lower value 0.974 | locus YNL209W, strain ssb2, stronger effect = lower value 0.988 | locus YNL233W, strain BNI4, stronger effect = lower value 0.966 | locus YNL248C, strain rpa49, stronger effect = lower value 0.948 | locus YNL250W, strain rad50, stronger effect = lower value 1.04 | locus YNL271C, strain bni1, stronger effect = lower value 1 | locus YNL298W, strain CLA4, stronger effect = lower value 1.02 | locus YNL307C, strain MCK1, stronger effect = lower value 1.01 | locus YNL322C, strain KRE1 (second series), stronger effect = lower value 1.02 | locus YNR049C, strain mso1, stronger effect = lower value 1.01 | locus YNR052C, strain pop2, stronger effect = lower value 0.961 | locus YOL012C, strain htz1 1.1 | locus YOL147C, strain pex11, stronger effect = lower value 0.994 | locus YOR001W, strain rrp6, stronger effect = lower value 0.983 | locus YOR061W, strain CKA2, stronger effect = lower value 1 | locus YOR069W, strain VPS5, stronger effect = lower value 0.999 | locus YOR070C, strain gyp1, stronger effect = lower value 1.02 | locus YOR080W, strain dia2, stronger effect = lower value 0.996 | locus YOR083W, strain WHI5, stronger effect = lower value 0.999 | locus YOR106W, strain vam3, stronger effect = lower value 0.965 | locus YOR136W, strain idh2, stronger effect = lower value 1.01 | locus YOR144C, strain elg1, stronger effect = lower value 0.998 | locus YOR184W, strain ser1, stronger effect = lower value 0.946 | locus YOR231W, strain MKK1, stronger effect = lower value 1.09 | locus YOR265W, strain rbl2, stronger effect = lower value 0.996 | locus YOR290C, strain snf2, stronger effect = lower value 0.967 | locus YOR316C, strain cot1, stronger effect = lower value 1.02 | locus YPL078C, strain atp4, stronger effect = lower value 0.96 | locus YPL106C, strain sse1, stronger effect = lower value 0.974 | locus YPL240C, strain hsp82, stronger effect = lower value 1 | locus YPL256C, strain CLN2, stronger effect = lower value 1.09 | locus YPR119W, strain clb2, stronger effect = lower value 1 | locus YPR141C, strain kar3, stronger effect = lower value 1.03 | locus YPR163C, strain tif3, stronger effect = lower value 1 | locus YPR167C, strain met16, stronger effect = lower value 0.998 | strain wtn01, stronger effect = lower value 0.97
active: locus YDR137W, strain rgp1, stronger effect = lower value 0.791 | locus YDR195W, strain ref2 1.18 [resistant] | locus YLR262C, strain YPT6 (second series), stronger effect = lower value 0.857 | locus YOR270C, strain vph1, stronger effect = lower value 0.772 | locus YPL051W, strain arl3, stronger effect = lower value 0.891
